The text below walks through data of ChEMBL document CHEMBL3433997, “St. Jude Leishmania screening dataset” (2016).

Sequence of Solute carrier family 2, facilitated glucose transporter member 1 (Homo sapiens) (P11166 whole entry): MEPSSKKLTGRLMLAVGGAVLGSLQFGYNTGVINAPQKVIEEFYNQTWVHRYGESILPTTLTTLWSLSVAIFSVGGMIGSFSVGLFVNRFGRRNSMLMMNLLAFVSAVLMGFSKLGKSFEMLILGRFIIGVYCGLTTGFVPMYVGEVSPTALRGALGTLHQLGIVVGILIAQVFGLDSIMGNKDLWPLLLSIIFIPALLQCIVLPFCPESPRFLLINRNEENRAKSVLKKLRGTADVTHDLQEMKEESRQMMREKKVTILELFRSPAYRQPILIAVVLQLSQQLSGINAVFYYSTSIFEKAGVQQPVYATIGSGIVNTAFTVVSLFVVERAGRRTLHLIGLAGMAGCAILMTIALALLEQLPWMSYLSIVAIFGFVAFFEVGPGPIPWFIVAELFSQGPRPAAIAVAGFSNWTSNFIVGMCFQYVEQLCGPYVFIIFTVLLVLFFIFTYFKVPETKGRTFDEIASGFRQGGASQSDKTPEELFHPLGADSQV

The first experiment addresses Solute carrier family 2, facilitated glucose transporter member 1 (Homo sapiens) (UniProt P11166). In words: ST_JUDE_LEISH: Cytotoxicity at 2uM final concentration against transgenic Leishmania Mexicana promastigotes LmGLUT1 that are glucose transport deficient and complemented with the human glucose transporter GLUT1. Activity is measured by DNA content using SYBR green in vitro. The class given is functional.
One may read the inhibition as the change of the read-out against control, counted positive when it falls. For `O=C(Nc1cccc(-c2cccc(-c3nc4cc(F)ccc4[nH]3)c2)c1)Nc1ccc2c(c1)OCO2`, the inhibition was determined as 1.84%.

As to `CN(C)CCNc1cc(-c2cccnc2)nc(-c2ccncc2)n1`, the inhibition was -1.31%.

With `CC(C)CNCc1cccc(-c2ccc(CNc3ccc4ncccc4c3)cc2)c1`, the inhibition turned out to be 1.45%.

Turning to `Cc1c(C(C)(C)C)ccc2nc(N)nc(N)c12`, the inhibition was 64%.

For the compound `Nc1nc(N)c2c(Cl)c(N3CCOCC3)ccc2n1`, the inhibition is 36.1%.

As to `c1ccc(CN2CCN(CCNc3c4ccccc4nc4ccccc34)CC2)cc1`, the inhibition was found to be 13.5%.

Take `CCSc1ccccc1CON1C(=N)N=C(N)NC1(C)C`: the inhibition stood at 15.4%.

For the compound `CCCCC(=O)Nc1nc2ccc([N+](=O)[O-])cc2s1`, the inhibition was determined as 1.98%.

Consider `CC(C)(C)c1ccc(S(=O)(=O)Nc2ccccc2Cn2nc(N3CCNCC3)ccc2=O)cc1`, for which the inhibition was determined as 8.03%.

Take `COCCN1CCC(C(=O)NCC(C)(C)c2nc(-c3ccc(Br)c(O)c3)c(-c3ccncc3)[nH]2)CC1`: the inhibition was 7.2%.

For the compound `COc1ccc(C2CCN(CCCCNC(=O)c3ccc(NC(=O)c4ccc(Cl)cc4)cc3)CC2)c(C)c1`, the inhibition is -0.79%.

With `Cc1cnc(C(=O)Nc2cccc(-c3cccc(-c4nc5cc(F)ccc5[nH]4)c3)c2)cn1`, the inhibition is 8.32%.

Turning to `COc1cccc(C2CCN(CCN3CCC(NC(=O)c4ccc(-c5ccc(C(F)(F)F)cc5)cc4)CC3)CC2)c1`, the inhibition stood at 4.19%.

For the compound `O=C(/C=C/c1ccc(Cl)c(Cl)c1)NCCCCCN1CCC(C(=O)Nc2ccc3c(c2)OCO3)CC1`, the inhibition was 6.29%.

Turning to `COc1cc(Cc2cnc(N)nc2N)ccc1OCC(=O)Nc1ccc(C)cc1`, the inhibition was found to be 8.4%.

`COc1ccc2c(NN=Cc3cccnc3)ccnc2c1`: the inhibition turned out to be 0.4%.

As to `CN1CCN(c2ccnc3ccc(NC(=O)Nc4ccc5ccccc5c4)cc23)CC1`, the inhibition is 2.79%.

Turning to `NC(=O)c1sc(-n2cnc3ccccc32)cc1OCc1ccccc1[N+](=O)[O-]`, the inhibition stood at 8.87%.

Consider `Cc1noc(C)c1-c1ccc(C(=C2CCCCCC2)c2ccc(O)cc2)cc1`, for which the inhibition is 3.18%.

Consider `COc1cc(OC)cc(C(=O)Nc2nc(-c3ccccn3)cs2)c1`, for which the inhibition turned out to be 7.32%.

In the case of `CC(C)NCc1ccc(-c2cccc(CN3CCC(c4ccccc4)CC3)c2)c(C(=O)NCC2CCCCC2)c1`, the inhibition stood at 7.97%.

As to `Cc1cccc2nc(-c3ccc(-c4cccc(NC(=O)CN5CCN(C)CC5)c4)s3)[nH]c12`, the inhibition is -0.82%.

Consider `CCC/C=C/c1c(CNCCCNc2cc(=O)c3ccccc3[nH]2)sc(CC)c1Br`, for which the inhibition was found to be 0.5%.

For the compound `O=C(NC1CCN(Cc2ccccc2)CC1)c1cc(-c2cccnc2)nc2ccc(Cl)cc12`, the inhibition came to 8.75%.

As to `O=C(Nc1cccc(C(F)(F)F)c1)Nc1ccc(F)c([N+](=O)[O-])c1`, the inhibition is 2.84%.

On to `C(=N\Nc1nccc2sc(-c3ccccc3)cc12)/c1cccnc1`, for which the inhibition stood at 4.32%.

Turning to `Cn1cc(CN2CCCC(COC(c3ccc(F)cc3)c3ccc(F)cc3)C2)cn1` (stereo not given), the inhibition turned out to be 2.32%.

For `COc1ccc2nc3cc(Cl)ccc3c(Nc3ccc(C(=O)O)cc3)c2c1`, the inhibition is 5.95%.

Regarding `CN(CCC(CCN1CCC(c2c[nH]c3ccccc23)CC1)c1ccccc1)C(=O)Nc1ccc(Cl)c(Cl)c1` (stereo not given), the inhibition stood at 2.82%.

Take `COc1cc(N(Cc2ccccc2C)S(=O)(=O)Cc2ccccc2[N+](=O)[O-])c(OC)cc1Cl`: the inhibition is 3.26%.

Take `c1ccc(-n2cncn2)cc1`: the inhibition was 0.46%.

With `CC(CNC(=O)c1cc2c(Cl)cc(Cl)cc2[nH]1)CNc1cc(=O)c2ccccc2[nH]1` (stereo not given), the inhibition was -0.17%.

`O=C(NCc1ccccc1)Nc1ccc(-c2cccc(-c3nc4cc(C(F)(F)F)ccc4[nH]3)c2)cc1`: the inhibition is -0.99%.

For the compound `CC1CCCN(S(=O)(=O)c2ccc(NC(=O)c3cc(-c4ccccc4O)n[nH]3)cc2)C1` (stereo not given), the inhibition turned out to be 1.49%.

For `O=S(=O)(NCCN1CCCC1)c1ccc(-c2ccc(CNCc3ccccc3)cc2)cc1F`, the inhibition stood at 3.64%.

With `COc1ccc2nccc([C@@H](O)CN3CCC(NCC(O)Cc4ccccc4)CC3)c2c1` (stereo not given in full), the inhibition is -0.38%.

For the compound `CC(NC(=O)c1ccc(O)c(-c2ccc(Cl)c(Cl)c2)c1)C(=O)NCCN1CCCC1` (stereo not given), the inhibition came out at 7.43%.

Consider `C#CCNC(=O)c1ccc(-c2ccnc(Nc3cccc(CCCN4CCOCC4)c3)n2)s1`, for which the inhibition amounted to 37.4%.

For the compound `Cc1nc(N)nc(N)c1-c1ccc(Cl)c(Cl)c1`, the inhibition stood at 6.9%.

Take `Clc1ccc(C2CCN(CCCOc3ccc4c(c3)CCNCC4)CC2)cc1`: the inhibition was determined as 56.8%.

Another experiment concerns the target Hexose transporter 1 (Plasmodium falciparum) (UniProt O97467). Put plainly: ST_JUDE_LEISH: Cytotoxicity at 2uM final concentration against transgenic Leishmania Mexicana promastigotes LmPfHT that are glucose transport deficient and complemented with the Plasmodium falciparum hexose transporter. Activity is measured by DNA content using SYBR green in vitro. The class given is functional.
`O=C(Nc1cccc(-c2cccc(-c3nc4cc(F)ccc4[nH]3)c2)c1)Nc1ccc2c(c1)OCO2`: the inhibition turned out to be 4.87%.

With `CN(C)CCNc1cc(-c2cccnc2)nc(-c2ccncc2)n1`, the inhibition is -1.16%.

On to `CC(C)CNCc1cccc(-c2ccc(CNc3ccc4ncccc4c3)cc2)c1`, for which the inhibition is 1.19%.

As to `Cc1c(C(C)(C)C)ccc2nc(N)nc(N)c12`, the inhibition was 63.5%.

`Nc1nc(N)c2c(Cl)c(N3CCOCC3)ccc2n1`: the inhibition came to 39.5%.

In the case of `c1ccc(CN2CCN(CCNc3c4ccccc4nc4ccccc34)CC2)cc1`, the inhibition came out at 10.9%.

Regarding `CCSc1ccccc1CON1C(=N)N=C(N)NC1(C)C`, the inhibition worked out at 19.1%.

Regarding `CCCCC(=O)Nc1nc2ccc([N+](=O)[O-])cc2s1`, the inhibition turned out to be 2.81%.

Turning to `CC(C)(C)c1ccc(S(=O)(=O)Nc2ccccc2Cn2nc(N3CCNCC3)ccc2=O)cc1`, the inhibition is 7.83%.

For `COCCN1CCC(C(=O)NCC(C)(C)c2nc(-c3ccc(Br)c(O)c3)c(-c3ccncc3)[nH]2)CC1`, the inhibition was determined as 8.02%.

`COc1ccc(C2CCN(CCCCNC(=O)c3ccc(NC(=O)c4ccc(Cl)cc4)cc3)CC2)c(C)c1`: the inhibition was -0.57%.

In the case of `Cc1cnc(C(=O)Nc2cccc(-c3cccc(-c4nc5cc(F)ccc5[nH]4)c3)c2)cn1`, the inhibition came to 5.55%.

As to `COc1cccc(C2CCN(CCN3CCC(NC(=O)c4ccc(-c5ccc(C(F)(F)F)cc5)cc4)CC3)CC2)c1`, the inhibition turned out to be 5.8%.

Consider `O=C(/C=C/c1ccc(Cl)c(Cl)c1)NCCCCCN1CCC(C(=O)Nc2ccc3c(c2)OCO3)CC1`, for which the inhibition is 5.08%.

As for `COc1cc(Cc2cnc(N)nc2N)ccc1OCC(=O)Nc1ccc(C)cc1`, the inhibition is 9.26%.

Take `COc1ccc2c(NN=Cc3cccnc3)ccnc2c1`: the inhibition stood at 2.02%.

For `CN1CCN(c2ccnc3ccc(NC(=O)Nc4ccc5ccccc5c4)cc23)CC1`, the inhibition is 1.63%.

In the case of `NC(=O)c1sc(-n2cnc3ccccc32)cc1OCc1ccccc1[N+](=O)[O-]`, the inhibition stood at 7.21%.

Turning to `Cc1noc(C)c1-c1ccc(C(=C2CCCCCC2)c2ccc(O)cc2)cc1`, the inhibition was 3.88%.

As to `COc1cc(OC)cc(C(=O)Nc2nc(-c3ccccn3)cs2)c1`, the inhibition worked out at 14.4%.

For `CC(C)NCc1ccc(-c2cccc(CN3CCC(c4ccccc4)CC3)c2)c(C(=O)NCC2CCCCC2)c1`, the inhibition was 8.3%.

For the compound `Cc1cccc2nc(-c3ccc(-c4cccc(NC(=O)CN5CCN(C)CC5)c4)s3)[nH]c12`, the inhibition was -1.13%.

Take `CCC/C=C/c1c(CNCCCNc2cc(=O)c3ccccc3[nH]2)sc(CC)c1Br`: the inhibition was determined as 1.29%.

As for `O=C(NC1CCN(Cc2ccccc2)CC1)c1cc(-c2cccnc2)nc2ccc(Cl)cc12`, the inhibition came out at 6.45%.

Regarding `O=C(Nc1cccc(C(F)(F)F)c1)Nc1ccc(F)c([N+](=O)[O-])c1`, the inhibition was determined as 3.09%.

Take `C(=N\Nc1nccc2sc(-c3ccccc3)cc12)/c1cccnc1`: the inhibition came out at 3.5%.

For `Cn1cc(CN2CCCC(COC(c3ccc(F)cc3)c3ccc(F)cc3)C2)cn1` (stereo not given), the inhibition turned out to be 1.9%.

With `COc1ccc2nc3cc(Cl)ccc3c(Nc3ccc(C(=O)O)cc3)c2c1`, the inhibition was -1.31%.

In the case of `CN(CCC(CCN1CCC(c2c[nH]c3ccccc23)CC1)c1ccccc1)C(=O)Nc1ccc(Cl)c(Cl)c1` (stereo not given), the inhibition stood at 0.21%.

Consider `COc1cc(N(Cc2ccccc2C)S(=O)(=O)Cc2ccccc2[N+](=O)[O-])c(OC)cc1Cl`, for which the inhibition was 2.73%.

For `c1ccc(-n2cncn2)cc1`, the inhibition is 1.47%.

`CC(CNC(=O)c1cc2c(Cl)cc(Cl)cc2[nH]1)CNc1cc(=O)c2ccccc2[nH]1` (stereo not given): the inhibition was 1.37%.

As to `O=C(NCc1ccccc1)Nc1ccc(-c2cccc(-c3nc4cc(C(F)(F)F)ccc4[nH]3)c2)cc1`, the inhibition is -0.18%.

As to `CC1CCCN(S(=O)(=O)c2ccc(NC(=O)c3cc(-c4ccccc4O)n[nH]3)cc2)C1` (stereo not given), the inhibition came to 3.54%.

Turning to `O=S(=O)(NCCN1CCCC1)c1ccc(-c2ccc(CNCc3ccccc3)cc2)cc1F`, the inhibition was 3.01%.

`COc1ccc2nccc([C@@H](O)CN3CCC(NCC(O)Cc4ccccc4)CC3)c2c1` (stereo not given in full): the inhibition was -3.2%.

Consider `CC(NC(=O)c1ccc(O)c(-c2ccc(Cl)c(Cl)c2)c1)C(=O)NCCN1CCCC1` (stereo not given), for which the inhibition was 6.16%.

On to `C#CCNC(=O)c1ccc(-c2ccnc(Nc3cccc(CCCN4CCOCC4)c3)n2)s1`, for which the inhibition turned out to be 37.9%.

Regarding `Cc1nc(N)nc(N)c1-c1ccc(Cl)c(Cl)c1`, the inhibition worked out at 5.53%.

Turning to `Clc1ccc(C2CCN(CCCOc3ccc4c(c3)CCNCC4)CC2)cc1`, the inhibition was found to be 40.9%.
